According to the supplement of paper PMC8253809:
Values joined by “and” are separate entries in the source; they are usually repeats but may differ in a detail not shown here. Equal entries are not always repeated.

Key:
Test in all cases: growth inhibition (% activity, log2 RLU normalised to DMSO / staurosporine); higher = more growth inhibition
Settings in all cases: 33 µM
DIPGX29 = test system: DIPGX29 (H3.3 K27M diffuse intrinsic pontine glioma line)
Outline: (§1)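 For each approved drug, the growth-inhibition value is the replicate median of per-plate normalised CellTiter-Glo data. Luminescence was log2-transformed and expressed as % activity between solvent and positive control wells. Drugs were applied in triplicate at a single final concentration of about 33 μM for 7 days at 37 °C, 5% CO2 to pHGG cell lines and H9-derived neural stem cells.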

DIPGX37 = test system: DIPGX37 (H3.3 K27M diffuse intrinsic pontine glioma line)
Outline: as §1

DIPGX7 = test system: DIPGX7 (H3.3 K27M diffuse intrinsic pontine glioma line)
Outline: as §1

DIPGX9 = test system: DIPGX9 (diffuse intrinsic pontine glioma line)
Outline: as §1

HGGX39 = test system: HGGX39 (paediatric high-grade glioma line)
Outline: as §1

HGGX6 = test system: HGGX6 (H3.3 G34R paediatric high-grade glioma line)
Outline: as §1

HNSC = test system: HNSC
Outline: as §1

SUDIPGIV = test system: SUDIPGIV (diffuse intrinsic pontine glioma line)
Outline: as §1

SUDIPGVI = test system: SUDIPGVI (diffuse intrinsic pontine glioma line)
Outline: as §1

SUDIPGXIII = test system: SUDIPGXIII (diffuse intrinsic pontine glioma line)
Outline: as §1

SMILES	growth inhibition (DIPGX29)	growth inhibition (DIPGX37)	growth inhibition (DIPGX7)	growth inhibition (DIPGX9)	growth inhibition (HGGX39)	growth inhibition (HGGX6)	growth inhibition (HNSC)	growth inhibition (SUDIPGIV)	growth inhibition (SUDIPGVI)	growth inhibition (SUDIPGXIII)
NS(=O)(=O)c1cc2c(cc1C(F)(F)F)NC(Cc1ccccc1)NS2(=O)=O (stereo not given)	-1.42%	2.24%	-1.56%	-0.0939%	-0.621%	1.26%	-0.523%	-1.96%	0.355%	0.995%
CCC[S+]([O-])c1ccc2[nH]c(NC(=O)OC)nc2c1 (stereo not given)	3.39%	3.5%	1.48%	2.55%	0.691%	2.32%	3.73%	2.81%	-0.51%	2.63%
O=C(O)Cc1ccccc1Nc1c(Cl)cccc1Cl	-1.37% and -2.99% and -0.71%	-1.99% and -1.73% and 0.418%	-1.57% and -1.88% and -1.25%	-1.08% and -0.109% and -0.719%	-2.62% and -2.86% and 0.69%	0.514% and 2.52% and -0.0763%	-3.6% and -4.25% and -2.46%	-6.51% and -6.18% and -5.78%	-1.69% and -1.9% and -1.43%	-0.705% and -7.4% and 0.367%
CN(C)CCCN1c2ccccc2CCc2ccccc21	-0.201%	2.87%	0.728%	1.54%	6.76%	3.35%	3.17%	2.4%	-0.367%	2.4%
Cn1c(=O)c2[nH]cnc2n(C)c1=O	-2.13%	0.51%	-0.294%	-0.0831%	-0.447%	0.444%	-5.61%	-0.366%	-2.69%	-1.98%
NC[C@H]1CC[C@H](C(=O)O)CC1	-0.318%	1.11%	0.868%	1.09%	2.3%	0.25%	-0.348%	-1.18%	0.626%	-0.00541%
CCN(CC)C(=O)C1(c2ccccc2)CC1CN (stereo not given)	0.721%	0.301%	0.852%	0.846%	0.86%	2.42%	1.54%	1.15%	2.57%	0.599%
Nc1c2ccccc2nc2ccccc12	17.5%	1.87%	5.31%	20.4%	12.2%	14.7%	58.1%	14.3%	5.87%	0.896%
Cc1cc(C)nc(NS(=O)(=O)c2ccc(N)cc2)n1	-2.92%	0.0741%	-1.22%	-1.22%	-1.68%	-2.24%	4.45%	-1.47%	-1.67%	0.778%
O=C1NCC2(CCN(CCc3ccccc3)CC2)O1	0.324%	-0.568%	0.908%	1.98%	1.24%	0.472%	-0.511%	-1.95%	0.357%	0.871%
N=C(N)N/N=C/c1c(Cl)cccc1Cl	1.41%	1.84%	1.08%	1.59%	4.69%	2.81%	1.67%	7.04%	3.21%	1.52%
CNC(=O)c1ccccc1Sc1ccc2c(/C=C/c3ccccn3)n[nH]c2c1	12.6%	6.36%	11.4%	17.5%	10.9%	20.3%	60.4%	4.73%	0.631%	5.66%
CN1C2CCCC1CC(NC(=O)c1nn(C)c3ccccc13)C2 (stereo not given)	1.3%	-1.75%	0.448%	1.03%	1.66%	1.21%	1.6%	0.0415%	1.95%	0.965%
CN(C)[C@@H]1C(O)=C(C(=O)NCN2CCCC2)C(=O)[C@@]2(O)C(O)=C3C(=O)c4c(O)cccc4[C@@](C)(O)[C@H]3C[C@@H]12	-1.08%	-1.26%	-0.844%	0.66%	-0.334%	0.151%	-2.27%	0.0649%	2.48%	0.413%
COC(=O)CCc1ccc(OCC(O)CNC(C)C)cc1 (stereo not given)	0.107%	1.63%	0.0919%	0.526%	0.823%	1.03%	-0.617%	-1.21%	1.48%	0.0941%
COC(=O)/C=C/C(=O)OC	-1.63%	0.743%	-0.432%	-0.334%	0.42%	-3.26%	6.49%	-2.1%	-1%	1.57%
CO[C@H]1/C=C/O[C@@]2(C)Oc3c(C)c(O)c4c(O)c(c5c(nc6cc(C)ccn65)c4c3C2=O)NC(=O)/C(C)=C\C=C\[C@H](C)[C@H](O)[C@@H](C)[C@@H](O)[C@@H](C)[C@H](OC(C)=O)[C@@H]1C	-0.23%	1.09%	0.284%	1.81%	1.27%	1.5%	0.942%	-1.07%	1.39%	-1.05%
O=C(NC[C@H]1CN(c2ccc(N3CCOCC3=O)cc2)C(=O)O1)c1ccc(Cl)s1	-0.891%	0.377%	-0.155%	-1.03%	0.0326%	0.545%	0.606%	3.01%	-0.593%	1.19%
COc1ccc(-c2ccc3cc(C(=O)O)ccc3c2)cc1C12CC3CC(CC(C3)C1)C2	2.22%	0.00524%	1.73%	2.82%	2.84%	2.51%	1.43%	3.15%	-4.99%	1.39%
Nc1ccc(S(=O)(=O)Nc2ccccn2)cc1	0.131%	-0.785%	-0.925%	-0.171%	0.333%	0.609%	0.764%	-1.02%	1.15%	-1.65%
O=C(O)c1cn(C2CC2)c2cc(N3CCNCC3)c(F)cc2c1=O	-1.96%	-2.35%	-2.23%	-1.26%	-1.56%	-1.82%	-1.04%	-1.7%	-2.88%	-1.57%
NC(=O)c1ncn([C@@H]2O[C@H](CO)[C@@H](O)[C@H]2O)c1N	1.44%	1.81%	1.73%	2.02%	2.08%	0.815%	5.91%	0.00762%	2.75%	-1.11%

SMILES	growth inhibition (DIPGX29)	growth inhibition (DIPGX37)	growth inhibition (DIPGX7)	growth inhibition (DIPGX9)	growth inhibition (HGGX39)	growth inhibition (HGGX6)	growth inhibition (HNSC)	growth inhibition (SUDIPGIV)	growth inhibition (SUDIPGVI)	growth inhibition (SUDIPGXIII)
C[C@@H](O[C@H]1OCCN(Cc2nn(P(=O)(O)O)c(=O)[nH]2)[C@H]1c1ccc(F)cc1)c1cc(C(F)(F)F)cc(C(F)(F)F)c1	6.53%	2.67%	3.46%	4.01%	11.6%	5.75%	4.2%	16.2%	3.61%	11.4%
O=C1CCc2cc(OCCCCc3nnnn3C3CCCCC3)ccc2N1	3.36%	2.01%	4.29%	2.35%	7.05%	2.3%	4.38%	3.38%	3.43%	1.12%
Cc1ccc(-n2[nH]c(C)c(N=Nc3cccc(-c4cccc(C(=O)O)c4)c3O)c2=O)cc1C	-2.95%	-1.98%	0.213%	-1.59%	-1.34%	-2.27%	13.7%	-2.64%	-2.5%	1.95%
Cc1cnc(C(=O)NCCc2ccc(S(=O)(=O)NC(=O)NC3CCCCC3)cc2)cn1	0.556%	2.29%	1.52%	0.701%	1.35%	1.61%	0.478%	0.461%	1.46%	0.0328%
C[C@H](N)[C@H](O)c1cccc(O)c1	2.35%	0.0235%	1.7%	1.54%	5.08%	0.73%	3.77%	1.73%	4.42%	1.04%
CC1(C)S[C@@H]2[C@H](NC(=O)[C@H](N)c3ccc(O)cc3)C(=O)N2[C@H]1C(=O)O	-2.54% and 1.43%	-2.93% and 3.86%	-1.48% and 1.69%	0.486% and 1.84%	0.0264% and 2.87%	0.163% and 3.37%	-3.3% and 1.46%	-1.85% and 0.698%	-2.12% and 2.79%	7.41% and 0.66%
C/C(O)=C(\C#N)C(=O)Nc1ccc(C(F)(F)F)cc1	3.56%	5.04%	3.25%	5.83%	5.87%	5.21%	2.85%	9.89%	4.21%	-15.3%
CN1C(C(=O)Nc2ccccn2)=C(O)c2sc(Cl)cc2S1(=O)=O	-1.88%	-0.653%	-2.4%	0.761%	-1.26%	-0.605%	-1.13%	-7.21%	-0.634%	2.15%
COC(=O)C1=C(C#N)NC(C)=C(C(=O)OC(C)C)C1c1cccc([N+](=O)[O-])c1 (stereo not given)	-1.9%	-0.628%	-0.445%	-1.03%	-1.34%	-3.12%	5%	-1.37%	-1.47%	1.7%
CC(CN(C)C)CN1c2ccccc2CCc2ccccc21 (stereo not given)	-1.45%	-0.198%	-0.333%	-0.216%	4.41%	-2.56%	3.02%	1.48%	0.808%	-0.414%
Cc1cc(=O)n(-c2ccccc2)n1C	-0.731%	-0.447%	-1.9%	0.213%	-0.272%	-0.826%	-1.87%	0.134%	0.115%	0.666%
Cc1cccc(CN2CCN(C(c3ccccc3)c3ccc(Cl)cc3)CC2)c1 (stereo not given)	6.1%	6.46%	7.93%	8.12%	6.5%	7.41%	3.84%	25.4%	4.9%	4.67%
COC1=C(OC)C(=O)C(CCCCCCCCCCO)=C(C)C1=O	3.13%	3.03%	2.61%	2.12%	2.64%	3.84%	5.4%	1.6%	3.24%	2.03%
Fc1ccc([C@@H]2CCNC[C@H]2COc2ccc3c(c2)OCO3)cc1	1.88%	0.828%	1.44%	-0.123%	-1.48%	0.754%	54.9%	-0.812%	-0.542%	1.2%
Clc1ccc2c(c1)C(N1CCNCC1)=Nc1ccccc1O2	0.461%	1.52%	1.07%	1.29%	4.43%	-0.239%	0.635%	0.284%	2.1%	0.741%
COc1c(N2C[C@@H]3CCCN[C@@H]3C2)c(F)cc2c(=O)c(C(=O)O)cn(C3CC3)c12	0.967%	2.87%	5.33%	1.28%	3.99%	2.07%	2.61%	0.935%	2.05%	-1.1%
CN1C(C(=O)Nc2ccccn2)=C(O)c2ccccc2S1(=O)=O	-1.78%	1.01%	-0.635%	-1.57%	0.433%	-2.07%	2.62%	-1.29%	0.752%	-1.07%
N#CC(c1ccc(Cl)cc1)c1c(Cl)cc(-n2ncc(=O)[nH]c2=O)cc1Cl (stereo not given)	-3.67%	-2.44%	-2.85%	-2.54%	-2.75%	-3.94%	-1.15%	-2.27%	-3.68%	0.254%
CCCCC(=O)O[C@]1(C(=O)CO)[C@@H](C)C[C@H]2[C@@H]3CCC4=CC(=O)C=C[C@]4(C)[C@@]3(F)[C@@H](O)C[C@@]21C	2.95%	4.71%	0.933%	4%	3.19%	1.27%	0.754%	0.551%	2.82%	2.04%
O=C(C1CCCCC1)N1CC(=O)N2CCc3ccccc3C2C1 (stereo not given)	0.382%	3.23%	1.04%	1.99%	2.3%	0.441%	3.24%	-1.19%	3.33%	-0.635%
C=CC[C@@H]1/C=C(\C)C[C@H](C)C[C@H](OC)[C@H]2O[C@@](O)(C(=O)C(=O)N3CCCC[C@H]3C(=O)O[C@H](/C(C)=C/[C@@H]3CC[C@@H](O)[C@H](OC)C3)[C@H](C)[C@@H](O)CC1=O)[C@H](C)C[C@@H]2OC	1.19%	-1.52%	3.82%	4.63%	9.14%	3.03%	6.43%	4.72%	5.58%	2.59%
